Measurements from PubChem BioAssay (NCI).
The panel holds about 83,000 compounds, 20% with a hit somewhere; the sample as a whole holds those more often.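 Compound tested at a single concentration for 48 hours in 96-well plates; a percent growth value below 10 was scored as active.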 Values without a mark were called inactive. The source made the active and inactive calls.

Tests used:
Assay in all cases: NCI-60 one-dose screen, 48 h (100 = growth as untreated, 0 = no growth, -100 = all killed)
Conditions in all cases: 10 µM unless noted
HCT-15 colon = tested on: HCT-15 colon
HT29 colon = tested on: HT29 colon
SNB-75 CNS = tested on: SNB-75 CNS
SNB-19 CNS = tested on: SNB-19 CNS
U251 CNS = tested on: U251 CNS
PC-3 prostate = tested on: PC-3 prostate
UACC-62 melanoma = tested on: UACC-62 melanoma
LOX IMVI melanoma = tested on: LOX IMVI melanoma
SK-MEL-28 melanoma = tested on: SK-MEL-28 melanoma

| Structure (SMILES) | growth (HCT-15 colon) | growth (HT29 colon) | growth (SNB-75 CNS) | growth (SNB-19 CNS) | growth (U251 CNS) | growth (PC-3 prostate) | growth (UACC-62 melanoma) | growth (LOX IMVI melanoma) | growth (SK-MEL-28 melanoma) |
| --- | --- | --- | --- | --- | --- | --- | --- | --- | --- |
| Cc1cc(N2CCCCC2)nc(NC2CCCC(Nc3ccnc4cc(Cl)ccc34)C2)n1 (configuration not stated) | -67.6% (active) | -59.9% (active) | -80.9% (active) | -20.7% (active) | -97.4% (active) | -72.8% (active) | -86.2% (active) | -84.9% (active) | -84% (active) |
| CC(=O)c1cc2c(N)c(C(=O)Nc3cccc4ccccc34)sc2nc1C | 33.8% | 5.75% (active) | 19.8% | 21.7% | 15.3% | 17.5% | 23.5% | 41.1% | 67.2% |
| Cn1nc(N)c2cc([C@@H]3Nc4ccc5[nH]ncc5c4[C@H]4C5CCC(C5)[C@@H]34)ccc21 (some centres not stated) | 17.9% | 11.6% | -17.9% (active) | 29.5% | 21.1% | 17.4% | 32.1% | 38.8% | 53.2% |
| CC1=C[C@H]2c3c(c(O)c(O)c4oc5c(C)cccc5c(=O)c34)[C@H](c3cc(O)c(O)c4oc5c(C)cccc5c(=O)c34)[C@H]2C(C)(C)C1 | 12.5% | 21% | -25.7% (active) | 15.2% | 11.3% | 10.1% | -43% (active) | -85.8% (active) | 26.6% |
| N#Cc1nnn(-c2ccc(S(N)(=O)=O)cc2)c1NC(=O)CCl | 96% | 102% | 85.5% | 96.3% | 92.3% | 89.7% | 96.6% | 94.6% | 104% |
| O=C1c2cc3c(cc2-c2c1c1ccc(Cl)cc1c(=O)n2CCCN1CCOCC1)OCO3 | 80.9% | 63.3% | 84.2% | 47.1% | 27.4% | 74% | 23.6% | 26.7% | 99.9% |
| O=C1c2cc3c(cc2-c2c1c1ccc(F)cc1c(=O)n2C[C@H](O)[C@@H](O)[C@H](O)CO)OCO3 | 5.37% (active) | -2.72% (active) | -38.4% (active) | 4.38% (active) | -19.1% (active) | 7.25% (active) | -55.5% (active) | -30.4% (active) | -37.6% (active) |
| CCNC(=O)Oc1ccc(/C(=C(\C)c2ccc(Cl)cc2)c2ccc(OCCN3CCCCC3)cc2)cc1 | 2.75% (active) | 0.431% (active) | 61.7% | 64.5% | 32.9% | 28.7% | -45.7% (active) | 10.6% | -30.4% (active) |
| CC1C(/C=N/Nc2ccccc2)C(C#N)(C#N)C1(C#N)C#N (configuration not stated) | 69.2% | 97.6% | 71.7% | 98.6% | 101% | 65.9% | 5.25% (active) | 38.7% | 100% |
| O=S(=O)(Nc1ccc(NS(=O)(=O)c2ccccc2)c(Cl)c1)c1ccccc1 | 110% | 107% | 84.9% | 112% | 105% | 88.7% | 88.8% | 106% | 107% |
| CCCCN1CCCn2c1nc1c2c(=O)n(CCC)c(=O)n1CCC | 106% | 97.8% | 74.2% | 96.6% | 91.8% | 91.3% | 85.4% | 93.8% | 103% |
| FC(F)(F)Oc1ccc2nc3nc4ccc[nH]c4cc3c2c1 | 87% | 73.9% | 61.7% | 58.3% | 65.6% | 80% | 81% | 80% | 94.6% |
| O=c1ccccc(-c2ccc(-c3ccco3)cc2)c1O | 29% | 24.9% | 38.8% | 19.3% | 8.2% (active) | 32% | -42.3% (active) | 8.59% (active) | 30.7% |
| COc1ccc(/C=C/c2nc3ccccc3nc2/C=C/c2ccc(OC)cc2)cc1 | 94.5% | 95.1% | 87.8% | 108% | 95.4% | 80.3% | 90% | 102% | 102% |
| O=c1cc(CSc2nnc(-c3ccc(F)cc3)o2)c2ccc3ccccc3c2o1 | 98.4% | 95% | 98.3% | 101% | 102% | 92.5% | 93.5% | 87.7% | 110% |
| COc1cc2c(cc1-c1c(C)noc1C)ncc1nc(C3CCOCC3)n([C@@H](C)COC(F)F)c12 | 24.5% | 18.8% | 28.7% | 56.6% | 53.3% | 39.2% | 20.7% | 24.2% | 53.5% |
| COc1ccc(-c2nn(-c3ccc(Cl)cc3)cc2-c2nc3ccccc3[nH]2)cc1 | 103% | 84.5% | 76.6% | 91.9% | 104% | 81.5% | 75.8% | 82.1% | 99.5% |
| COc1cc2c(cc1-c1c(C)noc1C)ncc1nc(C3CCCCC3)n([C@H](C)COC(F)F)c12 | 15.1% | 19.3% | 41% | 45.4% | 45.7% | 35% | 22.8% | 11% | 49.9% |
| CC(C)CC1C(=O)N2CCC[C@H]2C2(O)O[C@](NC(=O)C3C=C4c5cccc6[nH]c(Br)c(c56)C[C@H]4N(C)C3)(C(C)C)C(=O)N12 (some centres not stated) | 43.1% | 53.2% | 35.5% | 69.9% | 53.4% | 20.4% | 56.4% | 62.5% | 91.3% |
| OCC(O)c1nc2ccc3[nH]ncc3c2c2c1CCCC2 (configuration not stated) | 5.03% (active) | 9.08% (active) | -60.8% (active) | 7.63% (active) | 7.68% (active) | 9.74% (active) | -8.7% (active) | 2.42% (active) | -3.58% (active) |
| Cc1ccc(NC(=O)C2CCC(CN3CCN(C)CC3)CC2)cc1Nc1nccc(-c2cccnc2)n1 (configuration not stated) | 95.2% | 100% | 77.6% | 100% | 95% | 103% | 103% | 90.8% | 99.7% |
| CC(C)C[C@@H](NC(=O)[C@@H](Cc1ccccc1)NC(=O)c1cnccn1)B1Oc2ccc(C[C@H](NC(=O)[C@H](Cc3ccc4c(c3)OB([C@@H](CC(C)C)NC(=O)[C@@H](Cc3ccccc3)NC(=O)c3cnccn3)O4)NC(=O)[C@@H](N)CC3CCC4OB([C@@H](CC(C)C)NC(=O)[C@@H](CC5CCCCC5)NC(=O)C5CNCCN5)OC4C3)C(=O)NCCCC[C@@H]3NC(=O)[C@@H](Cc4ccccc4)NC(=O)[C@H](CC(=O)O)NC(=O)CNC(=O)[C@H](CCCNC(=N)N)NC3=O)cc2O1 (some centres not stated) | -49.1% (active) | -61.9% (active) | -64% (active) | -24.7% (active) | -58.4% (active) | -48.4% (active) | -73.8% (active) | -87.9% (active) | -31.7% (active) |
| COc1cc2c(cc1-c1c(C)noc1C)ncc1nc(C3CCCC3)n([C@H](C)COC(F)F)c12 | 16.8% | 18.3% | 37.4% | 49.5% | 39.7% | 31.8% | 20.7% | 13.2% | 53.8% |
| Clc1ccc2c(NCCNc3nc(N4CCCCC4)nc4ccccc34)ccnc2c1 | -30.1% (active) | -28% (active) | -23.2% (active) | 13.2% | -81.7% (active) | 9.71% (active) | -90.7% (active) | -83.6% (active) | -79.2% (active) |
| O=C(O)c1c(=O)cccc2ssc12 | 4.16% (active) | -48.6% (active) | 26.9% | -74.4% (active) | -91.9% (active) | -19.3% (active) | 14.3% | 1.04% (active) | 10.8% |
| O=C(/C=C/C=C/c1ccc2c(c1)OCO2)N/N=C\c1ccc(O)cc1O | 17% | 48.1% | 64% | 49.3% | 31.3% | 38% | 14.3% | 9.69% (active) | 42.1% |
| COc1ccc2cc(-c3nn(-c4ccc(C(=O)O)cc4)cc3CO)ccc2c1 | 98.1% | 98.7% | 80.9% | 103% | 104% | 98.7% | 103% | 101% | 112% |
| O=C1/C(=C(/c2ccccc2)N2CCOCC2)Cc2ccccc21 | -25.9% (active) | 8.82% (active) | 50.3% | 78.1% | 9.15% (active) | 12.2% | 48.6% | -58.3% (active) | -28.9% (active) |
